Assay results from PubChem BioAssay AID1546 (The Scripps Research Institute Molecular Screening Center, 2009).
Some of the results follow. Unmarked numbers belong to inactive results. Activity calls are given as the source filed them. Cut-off read from the data, not from the text of the source: active = activation above about 45%; inactive = the rest.

What follows are compounds tested against Neuropeptide Y receptor type 1 (Homo sapiens) (UniProt P25929) (assay: human Y1 receptor positive modulation or activation – cell-based, confirmation (AID 1546;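 note: cells challenged with NPY at its EC10 plus isoproterenol stimulus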)). Settings: cell-based NPY-Y1 potentiator/agonist assay; at 3.6 µM; hits give high values.
Neuropeptide Y receptor type 1 (Homo sapiens), sequence (P25929 whole entry, looked up): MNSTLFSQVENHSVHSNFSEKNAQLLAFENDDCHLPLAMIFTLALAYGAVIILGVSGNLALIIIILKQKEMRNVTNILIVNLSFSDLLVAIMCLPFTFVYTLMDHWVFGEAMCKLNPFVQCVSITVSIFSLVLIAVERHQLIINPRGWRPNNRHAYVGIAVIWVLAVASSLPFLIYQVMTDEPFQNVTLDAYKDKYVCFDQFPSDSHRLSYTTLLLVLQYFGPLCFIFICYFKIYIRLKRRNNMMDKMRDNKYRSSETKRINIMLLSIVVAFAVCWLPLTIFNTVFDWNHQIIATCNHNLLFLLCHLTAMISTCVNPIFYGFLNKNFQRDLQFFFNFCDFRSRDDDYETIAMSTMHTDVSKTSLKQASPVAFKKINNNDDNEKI

Compound	activation
O=C(Nc1ccc2c(c1)CCC2)c1cccc(S(=O)(=O)Nc2ccccc2Cl)c1	5.62%
O=[N+]([O-])c1cc(Cl)cc(/C=N/NC(=S)Nc2cc(S(=O)(=O)N3CCOCC3)ccc2Cl)c1O	72.1% (active)
COC(=O)c1ccc(NC(=O)CN(c2ccc(C)cc2)S(=O)(=O)c2c(C)n[nH]c2C)cc1	43%
Cc1cccc(OCC(O)CN2CCN(CCN3C(=O)c4cccc5cccc(c45)C3=O)CC2)c1C (stereo unspecified)	63.5% (active)
N#Cc1ccc(C(=O)Nc2nc(-c3cccs3)c(C(=O)C(F)(F)F)s2)cc1	-50.3%
COC(=O)c1sc(-c2ccc(C(C)(C)C)cc2)cc1NC(=O)/C=C/C(=O)O	40.8%
O=C(Nc1ccccc1C(F)(F)F)c1cc(-c2ccc(O)cc2)on1	2.15%
O=C1/C(=C/c2coc3ccc(O)cc3c2=O)SC(=S)N1c1ccccc1	26.1%
CCn1c2ccccc2c2cc(NC(=O)Nc3ccc([N+](=O)[O-])cc3C)ccc21	26.1%
O=C(c1cccs1)N1CCN(C(=O)N2CCOCC2)CC1	-4.4%
COCCn1nnnc1C(c1ccccc1Cl)N1CCN(c2ccccc2OC)CC1 (stereo unspecified)	-14.9%
Cc1ccccc1NCC(=O)N/N=C\c1ccc([N+](=O)[O-])s1	34.6%
CN1C(=O)c2ccccc2C(C(=O)NCCCN2CCCC2)C1c1c[nH]c2ccccc12 (stereo unspecified)	7.17%
CSc1nc(-c2ccco2)nn1C(=O)c1ccccc1Cl	31.6%
CC(=O)c1ccc(NC(=O)C2CC(=O)Nc3nc4ccccc4n32)cc1 (stereo unspecified)	38.7%
CC1=C/C(=N\OS(=O)(=O)c2ccccc2)C=CC1=O	7.41%
